Screens from PubChem BioAssay.
ERa coact pot: enhances coactivator binding to human estrogen receptor alpha | P03372 | TR-FRET ERalpha-LBD/SRC-Cy5 coactivator binding, 2 h; 100 = basal binding, no effect | coactivator binding (% of control), % at 25.6 µM | 86,000 tested, 1.3% active | AID 639; in the data active means activity above about 200%;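 further: binding measured in presence of low estradiol as agonist stimulus; 0% = peptide alone without receptor and 100% = receptor with peptide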
HePTP inh: blocks human HePTP tyrosine phosphatase; P35236; recombinant HePTP phosphatase activity, OD absorbance; inhibition, % at 20 µM; 110,000 tested, 0.64% active; in the data active means inhibition above about 50%;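 further: plate controls were vehicle for no effect and reference inhibitor for full effect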
ERa SRC1 inh: blocks coactivator binding to human estrogen receptor alpha; P03372; TR-FRET ER-alpha LBD / SRC-1 peptide, estradiol-bound; inhibition, % at 25.6 µM; 86,000 tested, 1.7% active; in the data active means inhibition above about 50%;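 further: 0% = receptor plus peptide control and 100% = peptide only without receptor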
Candida biofilm: kills Candida albicans biofilms; 85,000 tested, 0.14% active; inhibition, % at 6 µM; AID 834; C. albicans biofilm + clotrimazole, Alamar Blue;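 active means inhibition above 20%; inactive means inhibition below 20%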;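 further: preformed 24 hr biofilms exposed to compound for 48 hr; 0% = biofilm without compound and 100% = blank killed by clotrimazole plus chlorhexidine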
Smad3 inh: blocks human Smad3 binding to FoxH1 peptide | P84022 | TR-FRET Smad3/Dy647-FoxH1 peptide binding, europium anti-His | inhibition, % at 25 µM | 88,000 tested, 0.29% active | AID 630;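 active means compounds that reduce the energy-transfer binding signal between the protein and its labelled peptide by more than half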;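 further: 0% = Smad3 plus labelled peptide maximal FRET and 100% = peptide-only background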
ERb SRC1 inh: blocks coactivator binding to human estrogen receptor beta; Q92731; TR-FRET ER-beta LBD / SRC1-Cy5 peptide binding; receptor agonist-loaded with 1 µM estradiol; inhibition, % at 25.6 µM; 86,000 tested, 1.3% active; AID 633;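 active means compounds whose percent inhibition of the receptor-coactivator binding signal exceeds about 50% in the single-dose screen, limit read from the data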;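 further: 0% = receptor plus peptide wells without compound and 100% = peptide-only wells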
Target sequence (Q92731 whole entry, looked up, the tested form may be a part): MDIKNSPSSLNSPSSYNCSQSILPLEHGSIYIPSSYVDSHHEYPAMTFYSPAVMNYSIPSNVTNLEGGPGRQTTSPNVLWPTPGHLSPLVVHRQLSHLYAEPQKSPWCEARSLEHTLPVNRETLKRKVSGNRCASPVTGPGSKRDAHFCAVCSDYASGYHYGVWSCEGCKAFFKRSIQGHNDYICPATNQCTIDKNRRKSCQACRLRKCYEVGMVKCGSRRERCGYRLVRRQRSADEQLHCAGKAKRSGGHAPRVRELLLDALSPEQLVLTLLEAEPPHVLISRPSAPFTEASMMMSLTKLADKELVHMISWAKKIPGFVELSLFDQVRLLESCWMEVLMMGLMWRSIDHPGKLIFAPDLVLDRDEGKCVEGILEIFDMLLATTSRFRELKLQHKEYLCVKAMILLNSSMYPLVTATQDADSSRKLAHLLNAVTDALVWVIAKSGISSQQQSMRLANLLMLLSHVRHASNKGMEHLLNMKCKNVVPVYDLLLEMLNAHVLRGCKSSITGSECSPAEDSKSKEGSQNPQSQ
* = called active by the depositor; i = inactive; · = no result given; ! = a repeat was not active; [ ] = dose if it differs, or a comment. Shown are actives, neighbours in structure and some others; about 2.9% of the full set was active somewhere.

SMILES | ERa coact pot | HePTP inh | ERa SRC1 inh | Candida biofilm | Smad3 inh | ERb SRC1 inh
CCCOC(=O)c1c(-c2ccc(OC)c(OC)c2)csc1N | · | 104* | · | · | · | ·
Cc1cc(-c2ccccc2)nc2cc(C(=O)N(Cc3ccccc3)Cc3ccccc3)nn12 | 204* | · | -11 | 9 | 11 | -6
CSc1ccc(/C=C2\C(=O)NC(=O)N(c3ccc(Br)c(C)c3)C2=O)cc1 | · | 9 | · | · | · | ·
CC(C)C1=C[C@@]23CC[C@@H]4[C@](C)(CCC[C@@]4(C)C(=O)O)[C@@H]2C[C@@H]1[C@H](C(=O)O)[C@@H]3C(=O)O | · | · | · | · | 87* | ·
Cc1ccc(/C=C2/SC(=S)N(CC(=O)O)C2=O)cc1 | · | 6 | · | · | · | ·
COc1ccccc1C(=O)Nc1nc(-c2ccc(S(=O)(=O)N3CCOCC3)cc2)cs1 | 399*[fluorescence artefact?] | 10 | 1 | 9 | 5 | 3
O=C(CN(c1ccccc1)S(=O)(=O)c1ccccc1[N+](=O)[O-])Nc1ccc(Br)cc1 | · | -5 | · | · | · | ·
CCOc1ccccc1C1NC(=O)c2c(sc3c2CCN(C)C3)N1 (stereo not drawn) | · | -3 | · | · | · | ·
Cc1ccc(/C=C2\C(=O)NC(=S)N(c3ccc(Br)cc3)C2=O)o1 | · | 33 | · | · | · | ·
Cc1oc(-c2ccccc2Cl)cc1-c1nn2c(-c3ccco3)nnc2s1 | 166 | -10 | 58* | 5 | -4 | 52*[fluorescence artefact?]
CCc1nnc(NC(=O)CN2CCN(c3ccc([N+](=O)[O-])cc3)CC2)s1 | · | 4 | · | · | · | ·
CN(C)c1nc(-c2ccccn2)nnc1-c1ccccc1 | 104 | · | 58*[fluorescence artefact?] | 1 | 13 | -12
CCOC(=O)c1[nH]c(C)c(/C(O)=C2\C(=O)C(=O)N(CCN(C)C)C2c2ccncc2)c1C (stereo not drawn) | 97 | -1 | -22 | 8 | 0 | 4
COC(=O)c1cc(C(=O)Nc2ccccn2)cc([N+](=O)[O-])c1 | · | 9 | · | · | · | ·
C/C(=N\N=C1\NC(=O)C(CC(=O)Nc2ccccc2F)S1)c1ccc(Cl)cc1 (stereo not drawn) | · | 5 | · | · | · | ·
Cc1ccc2cc(C#N)c(N3CCN(C)CC3)nc2c1 | 98 | · | -3 | 5 | 24 | 1
CCOc1cccc(C(=O)Nc2nc(-c3ccc(S(=O)(=O)N4CCOCC4)cc3)cs2)c1 | 166 | 7 | -2 | 1 | 1 | -7
COc1ccc(C2=NN(C(=O)CSc3cn(C)c4ccccc34)C(c3ccc(OC)cc3)C2)cc1 (stereo not drawn) | 639*[fluorescence artefact?] | · | -5 | 10 | 0 | 0
CCc1nnc2sc(-c3ccc(NC(=O)c4ccco4)cc3)nn12 | 104 | -3 | 9 | -1 | 0 | 3
O=C(O)c1ccccc1-c1ccccc1/C=N/O | · | 7 | · | · | · | ·
CCOc1ccccc1-c1nc(-c2ccc(NC(=O)c3ccc(Br)o3)cc2)no1 | 384* | 3 | 30 | 10 | 1 | 21
Fc1ccc(CNc2nc3ccccc3n3cnnc23)cc1 | 306*[fluorescence artefact?] | · | 84* | 5 | 10 | 1
CC(C)Cn1c(CCN2C(=O)c3ccccc3C2=O)nc2ccccc2c1=O | · | 6 | · | · | · | ·
O=c1c2ccccc2nc(SCc2nc3ccccc3s2)n1Cc1ccco1 | 162 | -11 | 3 | 5 | 4 | 2
O=C(O)c1cccc2c1NC(c1cccc3ccccc13)C1CC=CC21 (stereo not drawn) | · | 102* | · | · | · | ·
SMILES | ERa coact pot | HePTP inh | ERa SRC1 inh | Candida biofilm | Smad3 inh | ERb SRC1 inh
CCN(CC)CCCCOc1cc(C)ccc1Cl | · | 6 | · | · | · | ·
Cc1cc2oc(=O)cc(COC(=O)c3n[nH]c4ccccc34)c2cc1C | 338* | · | 24 | 5 | -1 | 21
CCOC(=O)Cn1c(=O)oc2cc(S(=O)(=O)N3CCN(c4ccccn4)CC3)ccc21 | 245*[fluorescence artefact?] | 3 | 31 | -2 | -5 | 33
CC1=CCN(C(C)(C)C)CC1=O | · | 6 | · | · | · | ·
CC(C)(C)c1nnc2sc(SC/C(O)=C(\C#N)c3nc4ccccc4[nH]3)nn2c1=O | 69 | 7 | 69*[fluorescence artefact?] | -2 | 11 | 62*
Cc1ccc(-n2cc(C=C3C(=O)NC(=O)NC3=O)cn2)cc1C | · | 5 | · | · | · | ·
CC(=O)NS(=O)(=O)c1ccc(NC(=O)c2cc([N+](=O)[O-])ccc2Cl)cc1 | · | 2 | · | · | · | ·
O=C1NC(=O)N(c2ccc(Br)cc2)C(=O)/C1=C/c1ccco1 | · | 104* | · | · | · | ·
COc1cc(/C=C2/SC(=S)N(CC(=O)O)C2=O)cc([N+](=O)[O-])c1O | · | -11 | · | · | · | ·
COc1ccc2[nH]c3nc(SC(C)C)nnc3c2c1 | 96 | 6 | 20 | 0 | -3 | 18
CCOc1cc(/C=C2\SC(=Nc3ccc(C)c(Cl)c3)NC2=O)ccc1O | · | 7 | · | · | · | ·
Cc1cc(NC(=O)COc2cccc3cccnc23)no1 | 52 | 14 | 64*[fluorescence artefact?] | -1 | -7 | 50*[fluorescence artefact?]
Oc1ccc(-n2c(O)c(/C=C3\C=Nc4ccccc43)sc2=S)cc1 | · | 6 | · | · | · | ·
CC(C)C(=O)Nc1ccc(Cc2ccc(NC(=O)C(C)C)c(O)c2)cc1O | 106 | · | -6 | 1 | 13 | 1
CCOC(=O)c1[nH]c(C)c(/C(O)=C2\C(=O)C(=O)N(CCN(C)C)C2c2cccc(OC)c2OC)c1C (stereo not drawn) | 599*[fluorescence artefact?] | 6 | -2 | 7 | 12 | -9
O=C1NC(=S)S/C1=C\c1ccc(-c2ccc(Cl)c(C(=O)O)c2)o1 | · | 101* | · | · | · | ·
COC(=O)c1cccc(-c2ccc(/C=C3\C(=O)N(c4cccc(C(=O)O)c4)N=C3C)o2)c1 | · | 102* | · | · | · | ·
COc1cccc(NC(=O)Cc2nnc(SCC(=O)c3ccccc3)n2C)c1 | 103 | -3 | -1 | 6 | -10 | -4
COc1ccc(NC(=O)c2c(-c3c(Cl)cccc3Cl)noc2C)c([N+](=O)[O-])c1 | · | -13 | · | · | · | ·
CSc1nc(-c2ccccc2)nc2[nH]ccc(=O)c12 | 317* | 7 | 52*[fluorescence artefact?] | 5 | -6 | 25
CCc1nc(Nc2ccc(N3CCN(C(C)=O)CC3)cc2)c2oc3ccccc3c2n1 | 54 | 7 | 33 | 2 | -5 | 61*[fluorescence artefact?]
Cc1ccc(C)n1-c1ccc(O)c(C(=O)O)c1 | · | 104* | · | · | · | ·
O=C(CSc1nnc(-c2cccs2)n1-c1ccccc1)N1CCCc2ccccc21 | 889*[fluorescence artefact?] | · | 16 | 1 | -5 | -43
O=C(CCNC(=O)/C(=C\c1ccco1)NC(=O)c1ccco1)OCc1ccccc1 | · | 6 | · | · | · | ·
CCc1nc(SCC(=O)N2CCc3ccccc32)c2oc3ccccc3c2n1 | 147 | 3 | 21 | 4 | 2 | -2
SMILES | ERa coact pot | HePTP inh | ERa SRC1 inh | Candida biofilm | Smad3 inh | ERb SRC1 inh
CCOC(=O)c1c(NC(=O)COc2ccccc2)sc2c1CCN(C(=O)OCC)C2 | · | -4 | · | · | · | ·
CCCCCn1c(=O)[nH]c2cc(C(=O)NCc3ccc4c(c3)OCO4)ccc2c1=O | 141 | 6 | 61*[fluorescence artefact?] | -5 | -10 | 49
Cc1ccc(OCC(=O)Nc2ccc(-c3nc4ncccc4o3)cc2)c(C)c1 | 157 | 104*! | 51*[fluorescence artefact?] | 3 | 9 | 45
COc1cccc(C(=O)Nc2cccc(C(=O)N3CCOCC3)c2)c1 | 101 | 6 | 6 | 3 | 7 | 4
COC(=O)c1c(-c2ccncc2)csc1NC(=O)c1ccoc1C | 321* | 9 | 8 | 7 | -9 | 3
CCOC(=O)C1CCCN(C(=O)c2cc3ncc(Br)cn3n2)C1 (stereo not drawn) | 42 | 5 | 57* | 8 | 9 | 60*[fluorescence artefact?]
CCOC(=O)c1c(NC(=O)c2c(Cl)ccc(Cl)c2OC)sc2c1CCCC2 | · | 2 | · | · | · | ·
